In the supplement of paper PMC6555819:

Legend:
Test in all cases: PBM binding z-score (relative to random genomic background probes); higher = stronger binding; sequences stand for … in GC…GCGATTGACAGCGTAGAATGAAGG
[1] = test system: FXR:RXRa (NR concentration 270 nM, RXRa partner concentration 90 nM)
Method in brief: (§1)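 Regression normalization was applied to scanned fluorescence from custom Agilent 4×180K protein-binding microarrays. Before scanning, arrays were incubated 1 h with ligand-free nuclear receptor dimers, and binding was detected with antibodies against each partner (one per run). Binding z-scores use the random background probes as reference.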

[2] = test system: LXRa:RXRa (NR concentration 270 nM, RXRa partner concentration 90 nM)
Method in brief: as §1

[3] = test system: LXRa homodimer (NR concentration 270 nM)
Method in brief: as §1

[4] = test system: LXRb:RXRa (NR concentration 270 nM, RXRa partner concentration 90 nM)
Method in brief: as §1

[5] = test system: LXRb homodimer (NR concentration 270 nM)
Method in brief: as §1

[6] = test system: PPARa:RXRa (NR concentration 270 nM, RXRa partner concentration 90 nM)
Method in brief: as §1

[7] = test system: PPARg:RXRa (NR concentration 180 nM, RXRa partner concentration 90 nM)
Method in brief: as §1

[8] = test system: PPARg:RXRa 270nM:90nM, anti-RXR (NR concentration 270 nM, RXRa partner concentration 90 nM)
Method in brief: as §1

[9] = test system: PPARg:RXRa 30nM:10nM, anti-RXR (NR concentration 30 nM, RXRa partner concentration 10 nM)
Method in brief: as §1

[10] = test system: PPARg:RXRa 90nM:30nM, anti-RXR (NR concentration 90 nM, RXRa partner concentration 30 nM)
Method in brief: as §1

[11] = test system: PPARg:RXRa DBDmut IVT, anti-RXR (DBD mutation: RXRa K156A/R161A, NR concentration 270 nM, RXRa partner concentration 90 nM)
Method in brief: as §1

[12] = test system: PPARg:RXRa IVT, anti-PPARg (NR concentration 270 nM, RXRa partner concentration 90 nM)
Method in brief: as §1

[13] = test system: PPARg DBDmut:RXRa IVT, anti-PPARg (DBD mutation: PPARg1 K132A/R137A, NR concentration 270 nM, RXRa partner concentration 90 nM)
Method in brief: as §1

[14] = test system: PPARg DBDmut IVT, anti-PPARg (DBD mutation: PPARg1 K132A/R137A, NR concentration 270 nM)
Method in brief: as §1

[15] = test system: PPARg homodimer (NR concentration 180 nM)
Method in brief: as §1

[16] = test system: PXR:RXRa (NR concentration 270 nM, RXRa partner concentration 90 nM)
Method in brief: as §1

[17] = test system: PXR homodimer (NR concentration 270 nM)
Method in brief: as §1

[18] = test system: RARa:RXR (NR concentration 270 nM, RXRa partner concentration 90 nM)
Method in brief: as §1

[19] = test system: RARa homodimer (NR concentration 270 nM)
Method in brief: as §1

[20] = test system: RARb:RXRa (NR concentration 270 nM, RXRa partner concentration 90 nM)
Method in brief: as §1

Sequence	PBM binding z-score [1]	PBM binding z-score [2]	PBM binding z-score [3]	PBM binding z-score [4]	PBM binding z-score [5]	PBM binding z-score [6]	PBM binding z-score [7]	PBM binding z-score [8]	PBM binding z-score [9]	PBM binding z-score [10]	PBM binding z-score [11]	PBM binding z-score [12]	PBM binding z-score [13]	PBM binding z-score [14]	PBM binding z-score [15]	PBM binding z-score [16]	PBM binding z-score [17]	PBM binding z-score [18]	PBM binding z-score [19]	PBM binding z-score [20]
TCTTATAGGTAAAAGGTGAAAGTCGGTGTGGTAA	2.14	2.25	0.401	2.19	0.39	5.39	8.99	8.57	8.65	9.86	5.43	5.26	1.47	1.32	3.07	1.92	0.675	3.31	1.6	2.21
TCATATCGGTAAAGGTGAAAGTCGAACGATATGA	0.139	1.31	-0.173	1.35	-0.304	2.77	1.89	3.12	3.8	3.48	1.56	2.05	0.818	0.266	0.769	0.507	-0.566	1.62	0.00667	1.98
ATCGAAAAGTCGAGGTGAGTATAGAGAAAGGGAA	0.304	0.67	-0.216	-0.238	-0.0548	0.326	0.344	-0.139	0.203	-0.312	-0.205	0.704	1.25	-0.338	0.107	-0.235	0.048	0.0313	-0.268	0.639
TCGAGTAGGTTACCAGTGGGGCATTCAGCTTTCT	-0.0125	1.19	-0.24	0.725	-0.623	1.16	0.278	1.36	1.05	1.36	3.82	3.43	-0.827	-0.418	0.236	-0.206	-0.913	0.372	-1.02	0.865
CGAACTAGGTCAGCCAGGACAGTGAATACATTGA	1.87	0.875	0.291	0.649	-0.648	3.55	6.1	5.28	2.28	4.35	7.76	7.73	1.49	0.655	1.34	0.744	-0.0382	0.595	0.0532	3.45
CGTCAAGGTTCAACTAAGGTAACGTAAAGCACGC	5.26	4.66	1.12	2.96	0.335	4.18	2.49	2.73	0.464	1.82	-0.0468	0.857	-0.137	-0.827	1.13	3.96	0.241	3.05	0.652	3.14
CCTACTGGGCCATCAGGTCATAGATATCAACGTT	1.22	0.89	0.812	1.18	-0.323	2.72	3.22	3.9	1.86	3.15	4.5	5.08	0.923	-0.119	1.49	1.15	0.269	1.87	0.283	1.99
CGAACTAGGTCAGGGACAGTGAATCTCCGCACGC	1.19	0.726	-0.107	0.458	-0.639	3.59	5.89	4.71	2.38	4.17	7.43	7.24	1.27	0.491	0.781	0.326	-0.0952	0.867	-0.305	3.18
CCGACAGGGGCAAAGGTTACCATACTCAGTACGA	2.65	2.32	-0.14	2.73	-0.622	4.74	7.39	7.14	5.17	7.95	0.215	3.27	-0.209	-0.953	1.78	3.35	-0.101	5.32	-0.576	2.89
TCTGTTAGGTCAACGATGGTCAGCTAATCTGCTA	4.02	3.8	0.814	2.6	1.88	3.76	2.17	3.13	3.15	3.12	3.53	4	2.9	2.09	2.86	2.43	0.247	3.28	1.58	4.37
CCTAGTTGGTCACGGTCACACACGCTATAGGTAC	0.611	0.906	1.21	0.81	0.982	0.843	1.61	1.34	0.766	0.795	2.6	3.1	1.29	1.48	1.79	0.642	0.636	0.844	1.66	2.53
TCTTATAGATCAACAGGAGGTTAAGAAAGATCGA	0.826	1.6	0.457	1.36	0.165	1.6	0.533	2.08	3.48	2.93	2.24	0.332	0.51	0.867	0.452	0.958	0.0264	1.46	0.64	0.877
CGTCCAAGGTCAATGTCAGTGAAAGAGACTCGAA	6.7	4.8	0.641	3.88	1.05	5.35	4.26	4.46	1.3	2.57	2.67	3.14	-0.322	-0.37	2.27	3.36	1.18	3.8	0.639	4.85
CTACCAAGGTGAACCAGGTCGTTGATTACTATTC	0.862	1.52	-0.0698	1.8	-0.718	2.61	1.19	1.54	0.0677	0.58	2.39	3.12	-0.252	0.258	1.51	1.93	0.659	2.14	-0.266	1.92
GCATATAGGTAATAGAAGGTGAAAGTCCGATTGT	0.555	1.95	0.235	0.582	-0.597	1.78	1.24	1.35	0.321	0.9	3.98	3.21	0.445	0.104	0.675	0.246	0.153	0.961	0.689	0.402
